Compound activity (PubChem)
An excerpt weighted towards active compounds, which were near 7.2% of everything screened.
A1 inh: inhibitors of the anti-apoptotic protein A1, read as caspase activation | actives 0.066% (n = 330,000) | caspase activation, % (test concentration not listed) | MEF A1-2A-BIM cells, Caspase-Glo 3/7 luminescence, 3 h; percent of clofoctol response, vehicle zero | AID 2462;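 active = over half of replicate activation scores above 10%, or exactly half above 10 with the replicate mean above 10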
AHR act: activators of human aryl hydrocarbon receptor; AID 2796; AHR-responsive luciferase reporter cells, luminescence; actives 2.5% (n = 320,000); activation, % at 5 µM; in the data active = activation above about 47%;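 also: 0% = vehicle wells and 100% = reference agonist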
Target sequence (P35869 whole entry, looked up): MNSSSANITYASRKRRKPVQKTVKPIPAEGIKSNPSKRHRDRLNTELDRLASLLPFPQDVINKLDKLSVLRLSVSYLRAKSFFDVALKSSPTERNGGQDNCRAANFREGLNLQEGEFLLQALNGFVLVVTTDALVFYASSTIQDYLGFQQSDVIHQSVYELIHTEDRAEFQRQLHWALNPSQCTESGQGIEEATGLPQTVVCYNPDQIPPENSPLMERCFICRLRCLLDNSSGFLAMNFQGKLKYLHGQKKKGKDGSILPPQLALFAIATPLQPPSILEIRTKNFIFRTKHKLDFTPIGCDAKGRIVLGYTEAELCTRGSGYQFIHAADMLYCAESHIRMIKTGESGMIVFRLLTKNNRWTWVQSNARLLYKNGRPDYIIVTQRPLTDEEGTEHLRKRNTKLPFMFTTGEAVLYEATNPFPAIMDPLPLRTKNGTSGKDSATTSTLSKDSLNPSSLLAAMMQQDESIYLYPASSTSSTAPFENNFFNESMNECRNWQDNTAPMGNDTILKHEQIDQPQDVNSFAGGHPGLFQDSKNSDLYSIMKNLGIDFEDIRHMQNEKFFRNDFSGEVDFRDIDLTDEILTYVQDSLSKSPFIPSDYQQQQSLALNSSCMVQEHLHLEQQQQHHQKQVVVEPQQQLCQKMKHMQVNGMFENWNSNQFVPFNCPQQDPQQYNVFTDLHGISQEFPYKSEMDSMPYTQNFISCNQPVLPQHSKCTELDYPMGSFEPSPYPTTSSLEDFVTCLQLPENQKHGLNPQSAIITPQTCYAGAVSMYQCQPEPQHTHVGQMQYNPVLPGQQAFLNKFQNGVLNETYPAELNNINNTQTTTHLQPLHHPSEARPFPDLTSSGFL
Efflux pump mplx: inhibitors of Candida antifungal efflux pumps expressed in yeast; S. cerevisiae Candida pump triplex, Nile Red efflux; inhibition, % at 10 µM; actives 0.44% (n = 330,000);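 active = plate passing quality check with inhibition over a set limit, or well fluorescence over plate mean plus 4 SD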;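 also: Nile Red retained in pooled yeast measured as flow cytometry median fluorescence; 0% = buffer negative control and 100% = Enniatin B positive control; higher means more Nile Red kept so more efflux inhibition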
VLA-4 inh: inhibition in a human VLA-4 binding assay. P13612. actives 0.2% (n = 330,000). inhibition, % (about 7 µM as worked out from the volumes in the protocol). AID 2557. VLA-4 expressing cells, ligand binding flow cytometry; in the data active = inhibition above about 50%
SUMO Mot1 rescue: inhibitors of SUMOylation pathway: yeast Mot1-301 growth rescue; S. cerevisiae Mot1-301 growth rescue, ATP luminescence, 38.5C; percent above DMSO median, 100 means doubled; growth rescue, % at 18.8 µM; actives 1% (n = 320,000); AID 2716;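 active = every valid replicate shows activation above 250% relative to neutral control wells; inactive = the rest, any valid replicate at or below 250%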;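 also: OY570 slx delta 5 strain wells were the positive control but not used for scaling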
ALR inh: inhibitors of human sulfhydryl oxidase ALR. inhibition, % (no concentration beside the values). actives 3.8% (n = 290,000). purified ALR, DTT oxidation, H2O2 HRP-luminol luminescence;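 active = mean replicate inhibition above about 79%, with every replicate also reaching it, limit read from the data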
* = called active by the depositor; i = inactive; . = not tested or not shown.

SMILES | A1 inh | AHR act | Efflux pump mplx | VLA-4 inh | SUMO Mot1 rescue | ALR inh
COc1ccc(-c2nc3ccccc3c(=O)n2O)cc1 | -1.6 | 6.9 | -0.6 | -2.1 | 10.7 | -0.4
CCOc1cc(S(=O)(=O)N2CCN=C2Cc2ccccc2)ccc1F | 0.3 | 0.9 | 0.2 | -4.8 | 0.6 | -20.4
O=C(CN1C(=O)NC2(CCCCC2)C1=O)N1CCOCC1 | 2.5 | -0.9 | -0.4 | -10.2 | -19.0 | -8.6
COCC(=O)Nc1ccc(N2CCN(c3ccccc3)CC2)c(F)c1 | 1.4 | -2.9 | 0.1 | 6.0 | -6.3 | -6.1
CC(C)OC(=O)/C(=C\c1ccc2c(c1)c1ccccc1n2C)NC(=O)c1ccccc1 | -0.2 | 75.4* | -0.1 | -8.0 | 267.7 | -11.6
Oc1ccc2ccccc2c1C=NCc1cn2ccsc2n1 | -0.1 | 66.3* | 0.0 | 18.4 | 0.0 | .
Cc1nn(Cc2ccc(Cl)cc2)c(C)c1NC(=O)C1CC=CCC1C(=O)O (stereo not drawn) | 0.4 | 0.2 | 0.1 | 5.5 | -6.4 | -1.3
CC(C)(C)OC(=O)N/N=C/c1ccc(N2CCOCC2)s1 | 1.7 | 5.3 | -0.1 | 6.4 | -2.6 | 83.1*
Cc1cccc(Nc2nc(C)cc(C)c2C#N)c1 | 0.7 | 32.5 | 0.1 | 2.5 | 0.5 | 2.3
O=C(/C=C(/c1ccc(Cl)cc1)n1cncn1)c1ccccc1 | -0.6 | 64.5* | 0.2 | 14.3 | 38.6 | 26.6
O=C(CN(Cc1cccs1)C(=O)CSc1nnc(COc2ccccc2)o1)NC1CCCCC1 | -0.2 | -2.2 | 0.3 | -1.5 | 249.4 | -1.6
CCN(CC)c1ccc(NC(=O)C2CCCN(S(=O)(=O)c3cccnc3)C2)c(C)c1 (stereo not drawn) | -1.7 | 1.8 | -0.1 | 0.3 | 8.2 | 98.8*
CC1=CC(=O)c2ccccc2C1=O | 0.5 | 21.9 | 0.0 | 0.7 | -0.8 | -74.9
O=C1COc2ccc(C(=O)CSc3nc4ccccc4c(=O)n3-c3ccc(Cl)c(Cl)c3)cc2N1 | -0.4 | 2.9 | 0.0 | 15.2 | 16.6 | 3.3
Cc1cc(C(=O)CSc2nc3ccccc3[nH]2)c(C)n1C | 0.3 | 3.3 | -0.1 | 4.3 | 1.9 | .
CC1CCC(NC(=O)CN2C(=O)c3ccccc3S2(=O)=O)CC1 (stereo not drawn) | 0.0 | 0.3 | 0.0 | 22.3 | -3.2 | -4.1
CCN(c1ccc(NC(=O)CSc2nnc3nc(C)cc(C)n23)cc1)C(C)C | 0.0 | -10.5 | 0.1 | -6.3 | -7.9 | 98.9*
COc1cc(/C=C2/C(=O)NN(c3ccc(Cl)cc3)C2=O)cc(Br)c1O | -0.4 | 2.8 | 0.1 | -3.3 | 52.9 | 98.0*
CCC(C)NC(=O)c1nc2c(nnn2Cc2ccccc2Cl)c(=O)[nH]1 (stereo not drawn) | -0.7 | -0.1 | 0.4 | 9.6 | 8.5 | 87.6*
COC(=O)c1ccc(CNC(=O)c2ccc(OC)c(S(=O)(=O)NC3CCCC3)c2)cc1 | 0.3 | -0.2 | 0.2 | 3.0 | 6.5 | .
COc1cccc(/C=N/n2c(-c3cc(C)[nH]n3)n[nH]c2=S)c1O | 1.1 | 1.3 | -0.1 | 6.7 | 11.9 | 97.7*
CCOc1ccc(S(=O)(=O)N2CCC(C(=O)NCCc3ccc(S(N)(=O)=O)cc3)CC2)cc1 | -0.1 | 0.5 | -0.1 | 4.4 | 271.3* | -3.0
COc1cc(-c2c(C#N)c(N)nc3c2CCCC3)ccc1O | -0.3 | 3.4 | -0.1 | 9.3 | -4.3 | 21.6
CCCOc1ccc(C(F)(F)F)cc1NC(=O)CN1C(=O)C(=O)N(CC)C1=O | 0.6 | 0.7 | 0.2 | 7.7 | -7.0 | -2.8
Cc1[nH]nc2c1-c1nc3ccccc3nc1C(C)(C)C2 | -0.4 | 19.4 | 0.3 | -8.3 | 17.2 | 98.6*
SMILES | A1 inh | AHR act | Efflux pump mplx | VLA-4 inh | SUMO Mot1 rescue | ALR inh
O=C(NC(=S)NCCc1ccccc1)c1ccccc1F | 1.2 | 74.5* | 0.2 | -15.1 | -5.9 | -4.3
Cc1ccc(Nc2nc(-c3cccnc3)cs2)cc1C | -0.1 | 54.4* | -0.1 | 6.8 | 135.5 | 1.6
CC1CC(C)CN(C(=O)c2ccc(-c3ccc([N+](=O)[O-])cc3)o2)C1 (stereo not drawn) | 10.1* | -0.1 | -0.1 | -0.1 | 146.9 | 88.8*
N#Cc1ccccc1NC(=O)c1ccccc1OCC(=O)Nc1ccc2c(c1)oc1ccccc12 | -0.1 | 10.4 | 0.0 | -0.8 | -7.8 | .
c1ccc(CSC2=NCCS2)cc1 | 0.3 | -0.3 | -0.1 | 2.5 | 50.9 | 1.9
Nc1ccc2nc(-c3ccc(-c4nc5ccc(N)cc5[nH]4)cc3)[nH]c2c1 | 0.0 | 3.7 | -0.1 | 3.9 | 122.1 | 98.6*
CCOC(=O)c1ccc(NC(=O)C(C)Sc2nc(O)c(-c3ccccc3)c(=O)[nH]2)cc1 (stereo not drawn) | -0.2 | 0.3 | -0.1 | -2.4 | 17.3 | 98.6*
Nc1sc(-c2ccccc2)cc1-c1n[nH]c(=S)n1C1CCCCC1 | -0.6 | 2.0 | 0.1 | 30.7 | 14.0 | 97.8*
Cc1nonc1OCCNCc1c(C(=O)N2CCCCCCC2)nc2ccc(Cl)cn12 | -0.7 | 3.4 | 0.0 | 5.7 | 4.4 | -0.9
COC(=O)c1ccc(C(=O)N2CCCC(Nc3ccc(F)c(F)c3)C2)cc1 (stereo not drawn) | -2.8 | 0.9 | -0.1 | -0.3 | 12.6 | 8.2
CCOc1cc(-c2sc(Nc3cc(C)ccc3OC)n[n+]2-c2ccccc2)ccc1OC | -0.4 | 17.2 | 0.1 | 27.6 | -19.4 | .
CC(C(=O)O)N1C(=O)/C(=C/C=C/c2ccco2)SC1=S (stereo not drawn) | -0.9 | 3.1 | 0.1 | 8.2 | 5.8 | 97.3*
N#Cc1c(-c2ccccc2)nc2n1CCS2 | 0.9 | -1.3 | -0.1 | 0.2 | -12.1 | -3.7
CCOc1ccc(CNc2nc3ccccc3n2CCN2CCOCC2)cc1 | 1.5 | -1.5 | 0.0 | 2.0 | 13.0 | 97.2*
CCCCC(=O)Nc1nc2c(OC)ccc(OC)c2s1 | 0.1 | 64.3* | 0.0 | -5.6 | 5.4 | -2.3
O=C(CN1C(=O)S/C(=C\C=C\c2ccccc2)C1=O)Nc1cccc(O)c1 | -0.5 | 0.6 | -0.2 | 15.7 | 3.6 | 12.7
COc1ccc(C)cc1NC(=O)C(OC(=O)C1CC1)c1ccccc1 (stereo not drawn) | 0.2 | 55.4* | -0.1 | 30.8 | -4.8 | -6.2
Cc1ccc(N(CC(=O)Nc2ccccc2C(=O)NCc2ccco2)S(=O)(=O)c2ccccc2)cc1C | 0.3 | 1.1 | 0.3 | -15.6 | -14.5 | 96.4*
CCOc1ccccc1Nc1nc(-c2sc(NC(=O)c3cccc(Cl)c3)nc2C)cs1 | -0.2 | 64.5* | -0.2 | 23.1 | -1.4 | -5.5
O=C(NNS(=O)(=O)c1ccc(F)cc1)c1ccccc1F | 0.8 | -0.1 | -0.1 | -6.8 | 0.9 | 24.2
CC(=O)Nc1ccc(C(=O)Nc2cc(C(F)(F)F)ccc2-n2cnc3ccccc32)cc1 | 0.0 | -0.1 | 0.0 | 0.2 | 65.2 | -1.4
CNc1nnc(CSc2nc(C)cc(C)n2)s1 | 0.0 | 4.3 | 0.2 | -3.8 | 12.0 | 1.5
COc1ccc(CN=C(C)c2c(C(F)(F)F)[nH]n(-c3nc4ccccc4s3)c2=O)cc1 | -3.6 | -1.4 | 0.0 | -4.8 | -9.4 | .
